Activity calls are given as the source filed them.

These results are taken from PubChem BioAssay.

Test [1] deals with Human papillomavirus type 1a protein E7 (residues 44-93). As to the kind of experiment: HPV1a E7 fragment binders on microarrays, primary screen, biochemical, small-molecule microarray, residues 44-93, 635 nm fluorescence (AID 1108).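 Note: E7 fragment applied at 1 µg/mL in TBST for 1 h at 4 C; score combines spot fluorescence with its signal to noise ratio.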 Conditions: small-molecule microarray binding, fluorescence 635 nm; higher = more signal.
A short description of test [2]: modulators of HCV replicon luciferase signal, primary screen, HCV replication inhibitor project, Huh7 cells, luciferase reporter (AID 1109).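 Note: huh7 hepatoma cells harbouring a luciferase neomycin HCV replicon reporter; luciferase luminescence as measure of HCV replicon replication; test concentration not given here.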 The conditions noted are these: 48 h, higher = more signal. Background: A replicon is a self-replicating genome or part of one, used to study replication in cells.
Test [3] concerns the target Left-right determination factor 2 (Homo sapiens) (UniProt O00292). As to the kind of experiment: LEFTY2 binders on small-molecule microarrays, primary screen, biochemical, small-molecule microarray, 635 nm fluorescence scan (AID 1110). Conditions: LEFTY2 binding, higher = more signal.
Test [4] has as its target Calmodulin-1 (Homo sapiens) (UniProt P0DP23). The experiment in a line: CALM1 binders on microarrays, EGTA buffer, profiling panel, biochemical, small-molecule microarray, Cy5-labelled CALM1 (AID 1111).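 Note: labelled calmodulin applied in Tris saline Tween buffer holding calcium plus EGTA and DTT.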 The conditions noted are these: Cy5-CALM1 binding fluorescence, higher = more signal.
For test [5] the target is unchanged. As to the kind of experiment: calcium-bound CALM1 binders on microarrays, profiling panel, artefact control for SMM control-protein annotation, biochemical, small-molecule microarray, Cy5-labelled CALM1, plus calcium (AID 1112).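 Note: score merges spot fluorescence with signal to noise from triplicate slides.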 Conditions: Cy5-CALM1 binding fluorescence, higher = more signal.
Test [6] can be described thus: small-molecule microarray binders of probe aWnt5a, primary screen, biochemical, biotinylated probe, 635/667 nm fluorescence (AID 1113).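 Note: score merges 667 nm fluorescence intensity with signal-to-noise per printed feature.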 The conditions noted are these: higher = more signal.
A short description of test [7]: small-molecule microarray binders of probe aShh, primary screen, biochemical, biotinylated probe, 635/667 nm fluorescence (AID 1114).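 Note: probe is biotin-labelled aShh protein from a stem cell growth factor screen; measures binding of labelled protein to compounds printed on the slide; score merges feature fluorescence at 667 nm with signal-to-noise.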 The conditions noted are these: higher = more signal.
The nature of test [8]: small-molecule microarray binders of probe aNog, primary screen, biochemical, biotinylated probe, 635/667 nm fluorescence (AID 1115).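 Note: probe is biotinylated aNog protein used at 0.15 µg/mL for 1 h at 4 C; z-score combines 667 nm fluorescence of each spot with its signal to noise.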 Conditions: higher = more signal.
For test [9], the target named is Torsin-1A-interacting protein 1 (Homo sapiens) (UniProt Q5JTV8). As to the kind of experiment: LAP1 binders from COS7 cell lysate, primary screen, small-molecule microarray, 635/667 nm fluorescence (AID 1116). Conditions: COS7-hLAP1 lysate binding, 635 nm fluorescence, higher = more signal.
In test [10] the target is Alpha-bungarotoxin (Bungarus multicinctus) (UniProt P60615). As to the kind of experiment: alpha-bungarotoxin binders on microarray, profiling panel, artefact control for SMM control protein annotation, biochemical, small-molecule microarray, Alexa647 label, 635/667 nm fluorescence (AID 1117). The conditions noted are these: alpha-BTX-A647 binding fluorescence, higher = more signal.

The target in another test is Albumin (Bos taurus) (UniProt P02769). As to the kind of experiment: bovine serum albumin binders on microarray, profiling panel, artefact control for SMM control protein annotation, biochemical, small-molecule microarray, Alexa647 label, 635/667 nm fluorescence (AID 1118).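 Note: score merges 667 nm emission intensity and signal-to-noise per printed compound spot.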 Conditions: BSA-A647 binding, fluorescence 635 nm, higher = more signal.
A short description of test [11]: small-molecule microarray binders of probe aXIP, primary screen, biochemical, NeuroSMM set, 635/667 nm fluorescence (AID 1119).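 Note: probe is the protein aXip251-270 applied at 1 µg/mL to compound-printed slides; binding of probe to printed compounds measured as 667 nm fluorescence plus signal to noise.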 Conditions: higher = more signal, called active from +8 up or from −8 down.
Test [12] is described as follows: small-molecule binders of probe aNOTCH3, primary screen, biochemical, small-molecule microarray, 635/667 nm fluorescence (AID 1120).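 Note: probe is a biotin-tagged antibody raised against NOTCH3 rather than NOTCH3 protein; score merges spot fluorescence near 667 nm with spot signal to noise.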 The conditions noted are these: higher = more signal.
Test [13] can be described thus: small-molecule binders of probe aNOTCH2, primary screen, biochemical, small-molecule microarray, 635/667 nm fluorescence (AID 1121).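 Note: score merges feature fluorescence read at 667 nm with its signal to noise.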 The conditions noted are these: higher = more signal.
Test [14] addresses Carbonic anhydrase 2 (Homo sapiens) (UniProt P00918). The experiment in a line: CAII small-molecule binders, profiling panel, biochemical, small-molecule microarray, Alexa647-labelled CAII (AID 1122). The conditions noted are these: CAII-A647 binding fluorescence, higher = more signal.
The nature of test [15]: COS7 lysate on small-molecule microarray, probe aHis, 635 nm (AID 1123).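 Note: z-score combines 667nm fluorescence intensity with signal-to-noise per printed compound spot.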 The conditions noted are these: COS7 cell lysate, fluorescence, higher = more signal.
Test [16] in a line: compound binding in COS7 lysate, probe aLAP1, primary screen, cell lysate, small-molecule microarray (AID 1124).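 Note: lysate comes from COS7 cells expressing LAP1 and is applied at 0.3 µg/mL; score merges spot fluorescence near 667 nm with signal-to-noise over triplicate slides.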 Conditions: probe aLAP1, fluorescence, higher = more signal.
The subject of the next test is Sam68 (KHDRBS1). As to the kind of experiment: Sam68 small-molecule binders, primary screen, biochemical, small-molecule microarray, 635 nm fluorescence (AID 1125).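 Note: score merges 667 nm channel intensity with signal to noise over triplicate slides.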 Conditions: small-molecule microarray binding, higher = more signal.
Test [17] relates to Chordin-like protein 2 (CHRDL2). As to the kind of experiment: CHRDL2 small-molecule binders, primary screen, biochemical, small-molecule microarray, 635 nm fluorescence (AID 1126).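 Note: printed compound slides probed with Chrdl2 protein at 4 µg/mL for 1 h at 4 C; score merges 667 nm emission intensity with signal to noise over three replicate slides.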 The conditions noted are these: small-molecule microarray binding, fluorescence 635 nm; higher = more signal.
Test [18] concerns the target Concanavalin-A (Canavalia ensiformis) (UniProt P02866). The experiment in a line: ConA small-molecule binders, primary screen, artefact control for SMM control protein annotation, biochemical, small-molecule microarray, Alexa647 label, 635 nm (AID 1127).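 Note: z combines 667 nm emission intensity with signal-to-noise across three replicate slides.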 Conditions: ConA-A647 binding fluorescence, higher = more signal.

Sequence of Concanavalin-A (Canavalia ensiformis) (P02866 whole entry, looked up): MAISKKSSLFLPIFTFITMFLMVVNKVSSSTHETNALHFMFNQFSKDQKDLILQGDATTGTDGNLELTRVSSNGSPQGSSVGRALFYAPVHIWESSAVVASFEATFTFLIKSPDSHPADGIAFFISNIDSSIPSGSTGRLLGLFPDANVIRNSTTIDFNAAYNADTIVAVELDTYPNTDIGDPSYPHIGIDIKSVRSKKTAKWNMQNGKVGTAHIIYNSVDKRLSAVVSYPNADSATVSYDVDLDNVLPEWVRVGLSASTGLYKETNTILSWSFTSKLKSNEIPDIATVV
Sequence of Torsin-1A-interacting protein 1 (Homo sapiens) (Q5JTV8 whole entry, looked up): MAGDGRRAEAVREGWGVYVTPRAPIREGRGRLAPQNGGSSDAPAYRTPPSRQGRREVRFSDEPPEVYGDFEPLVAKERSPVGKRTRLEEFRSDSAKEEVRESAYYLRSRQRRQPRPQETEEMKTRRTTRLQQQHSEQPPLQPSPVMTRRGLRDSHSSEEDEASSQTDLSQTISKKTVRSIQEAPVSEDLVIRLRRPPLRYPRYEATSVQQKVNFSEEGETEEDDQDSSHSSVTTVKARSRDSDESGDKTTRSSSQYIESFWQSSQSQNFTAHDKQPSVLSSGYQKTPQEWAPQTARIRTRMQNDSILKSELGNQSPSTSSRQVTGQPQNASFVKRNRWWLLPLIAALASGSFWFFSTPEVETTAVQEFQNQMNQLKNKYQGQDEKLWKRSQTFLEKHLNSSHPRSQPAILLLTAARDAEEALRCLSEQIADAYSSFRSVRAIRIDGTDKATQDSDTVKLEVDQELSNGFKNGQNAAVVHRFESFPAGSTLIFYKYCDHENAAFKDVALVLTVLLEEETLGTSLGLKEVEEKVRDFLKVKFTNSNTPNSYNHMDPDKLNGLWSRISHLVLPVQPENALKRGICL
Sequence of Albumin (Bos taurus) (P02769 whole entry, looked up): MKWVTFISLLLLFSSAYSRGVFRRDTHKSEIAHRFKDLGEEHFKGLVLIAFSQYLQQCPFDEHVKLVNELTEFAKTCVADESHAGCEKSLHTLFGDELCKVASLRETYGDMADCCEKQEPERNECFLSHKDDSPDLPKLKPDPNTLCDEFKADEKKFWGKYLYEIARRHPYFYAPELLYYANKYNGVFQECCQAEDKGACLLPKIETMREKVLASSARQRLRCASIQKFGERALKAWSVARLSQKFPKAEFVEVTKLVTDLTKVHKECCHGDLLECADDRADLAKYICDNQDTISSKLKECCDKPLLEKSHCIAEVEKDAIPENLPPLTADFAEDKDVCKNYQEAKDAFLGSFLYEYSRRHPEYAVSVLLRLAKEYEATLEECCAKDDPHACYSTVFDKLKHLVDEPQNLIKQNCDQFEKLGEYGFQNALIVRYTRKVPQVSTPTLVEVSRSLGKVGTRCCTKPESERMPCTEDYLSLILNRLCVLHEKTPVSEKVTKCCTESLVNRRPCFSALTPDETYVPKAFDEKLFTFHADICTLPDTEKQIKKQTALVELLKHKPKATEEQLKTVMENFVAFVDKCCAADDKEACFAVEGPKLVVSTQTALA
Sequence of Alpha-bungarotoxin (Bungarus multicinctus) (P60615 whole entry, looked up): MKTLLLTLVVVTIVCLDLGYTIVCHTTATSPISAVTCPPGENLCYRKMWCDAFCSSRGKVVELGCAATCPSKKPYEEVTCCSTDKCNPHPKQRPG
Sequence of Left-right determination factor 2 (Homo sapiens) (O00292 whole entry, looked up): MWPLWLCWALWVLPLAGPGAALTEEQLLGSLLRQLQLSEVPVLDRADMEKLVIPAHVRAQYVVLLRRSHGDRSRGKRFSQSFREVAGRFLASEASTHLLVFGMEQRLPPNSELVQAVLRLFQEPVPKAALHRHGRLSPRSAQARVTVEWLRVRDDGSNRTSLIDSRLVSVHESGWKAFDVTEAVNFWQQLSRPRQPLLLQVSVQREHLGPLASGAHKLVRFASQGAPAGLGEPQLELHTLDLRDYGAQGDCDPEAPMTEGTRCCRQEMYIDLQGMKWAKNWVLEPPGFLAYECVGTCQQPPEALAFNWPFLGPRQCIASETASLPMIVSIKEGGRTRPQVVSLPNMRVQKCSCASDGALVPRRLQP

On to `COc1ccc([Si](C)(C)[C@@H]2[C@@H](CC(=O)N3Cc4ccccc4C[C@H]3CO)O[C@]3(C(=O)N(Cc4cccc(N5CCCCC5=O)c4)c4ccccc43)[C@H]2C)cc1`, for which the composite z-score in [1] was 1.09; in test [3], 0.709; in test [4], 0.836; in test [5], -0.219; in [6], -0.0585; in [7], 0.0557. The composite z-score was 0.228 in test [8]; 1.11 in [9]; 1.9 in [10]; -0.565 with Albumin (Bos taurus); 0.0425 in [12]; -0.133 in test [13]. For the same compound, the composite z-score in test [14] is -0.0599; in test [15], 0.977; in test [16], 0.426; in the test with Sam68 (KHDRBS1) it was 1.29; in test [17] it was 1.28; in test [18], 1.13. Also, in test [2], the z-score was -3.47. The composite Z-score in test [11] was 0.436 (inactive).

With `COC(=O)[C@@]1(Cc2ccc(OC)cc2)[C@H]2c3cc(C(=O)N(C)C)n(Cc4cc(F)c(F)c(F)c4)c3C[C@H]2CN1C(=O)c1ccccc1`, the composite z-score is 1.43 in test [1]; 0.159 in [3]; 2.29 in test [4]; 1.17 in test [5]; 0.225 in test [6]; 0.75 in test [7]. For the same compound, the composite z-score came to 1.73 in test [8]; 1.19 in test [9]; 1.86 in [10]; 0.895 with Albumin (Bos taurus); 0.578 in [12]; 0.212 in test [13]. Moreover, the composite z-score in test [14] was 0.767; in test [15], 2.73; in [16], 0.331; in the test on Sam68 (KHDRBS1), 1.11; in [17] it was -0.0554; in test [18], 1.13. The z-score in test [2] was -2.04. Besides, the composite Z-score in [11] is -0.37 (inactive).

With `COC(=O)[C@@]1(Cc2ccc(F)cc2)[C@@H]2[C@@H](CC(=O)[C@H]2CC(=O)C(=O)N2CCCC2)CN1C(=O)c1ccccc1`, the composite z-score in test [1] was 1.43; in test [3], -0.412; in [4], 2.17; in [5], 1.01; in test [6], 0.135; in test [7], 0.338. For the same compound, the composite z-score in test [8] was found to be 2.34; in test [9], 0.739; in test [10], 1.03; with Albumin (Bos taurus), 1.08; in [12], 0.506; in [13], 0.239. Further, the composite z-score in test [14] is 0.603; in [15] it was 3.17; in [16], 0.552; in the test on Sam68 (KHDRBS1) it was 1.3; in test [17] it was -0.232; in [18], 1.16. Further, the z-score in test [2] is -2.01. For the same compound, in test [11], the composite Z-score was 0.304 (inactive).

For the compound `Cc1cc(C)c(C(O)C2C=CC3C(=O)N(c4ccccc4)C(=O)C3N2Nc2ccccc2)c(C)c1` (stereo not given), the composite z-score in test [1] was 1.16; in test [3], 0.109; in test [4], 1.6; in test [5], 1.03; in test [6], 0.216; in test [7], -0.0791. Also, the composite z-score in test [8] stood at 1.99; in test [9] it was 1.1; in test [10] it was 2.38; in the test with Albumin (Bos taurus), 0.767; in test [12], 0.236; in test [13] it was 0.294. Also, the composite z-score in [14] is 0.781; in [15], 2.13; in test [16] it was 0.0109; in the test with Sam68 (KHDRBS1), 1.3; in test [17], -0.194; in test [18] it was 1.18. For the same compound, the z-score in [2] was -0.177. Also, in test [11], the composite Z-score is 0.0805 (inactive).

For `C=CCNC(=O)[C@H]1[C@@H]2C(=O)O[C@@H](c3ccccc3)[C@@H](c3ccccc3)N2[C@@H](c2ccc(OCCO)cc2)[C@]12C(=O)N(C(=O)OCCOC)c1ccc(C#CC3=CCCCC3)cc12`, the composite z-score in test [1] was -0.192; in [3], 0.652; in [4], 1.28; in test [5], 0.171; in [6] it was 0.0243; in test [7] it was 0.0141. For the same compound, the composite z-score in test [8] is -0.038; in test [9] it was 2.23; in test [10], 2.5; in the test with Albumin (Bos taurus) it was 0.401; in [12], 0.0813; in test [13] it was -0.109. Moreover, the composite z-score came out at 0.643 in test [14]; 1.34 in test [15]; 0.737 in test [16]; 1.31 in the test with Sam68 (KHDRBS1); 0.399 in test [17]; 1.12 in test [18]. The compound further gave a z-score in [2] of -1.94. For the same compound, the composite Z-score in test [11] was 0.495 (inactive).

For `C=CCC(OC(C)=O)[C@@H]1[C@@H](N(Cc2ccc(-c3ccccc3)cc2)C(=O)c2cccc3ccccc23)c2cc(OCCCO)ccc2N1C(=O)c1ccc2ccccc2n1` (stereo not given in full), the composite z-score is 0.0254 in test [1]; -0.319 in [3]; 0.367 in [4]; 1.01 in [5]; -0.224 in test [6]; -0.2 in [7]. Further, the composite z-score is -0.158 in [8]; 0.0708 in test [9]; 0.382 in test [10]; 0.028 with Albumin (Bos taurus); 0.0306 in test [12]; -0.16 in test [13]. In addition, the composite z-score in test [14] is 0.212; in [15], 0.621; in test [16] it was 0.546; with Sam68 (KHDRBS1), -0.168; in [17], 0.165; in test [18], -0.0782. In addition, the z-score in test [2] is -0.281. In addition, in test [11], the composite Z-score was -0.119 (inactive).
